# Sampled rows, rich in hits. Any-hit rate of the full collection: about 9.2%.
# SMN2 splice enh: SMN2 splice variant enhancement; Potency, µM (titrated, usually from 46.1 µM), inactives show top-dose activity change, positive = activation, usual class: activators; AID 1458; HEK293 SMN2-luciferase splicing reporter, luminescence, 30-36 h; 2.8% of 210,000 active; note: % of control where 0% means no effect; nearly all actives have a fitted effect of over 55% in size
#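 HEK293 cells carry an SMN2 […]–luciferase reporter in which exon 7 inclusion puts luciferase in frame. Cells were plated 10-12 h before compound addition, then incubated 30-36 h at 37C. ONE-Glo luminescence was read; sodium butyrate at 4.5 mM final served as control.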
# ELG1 DNA repair: ELG1-dependent DNA repair inhibition; HEK293T ELG1-luciferase reporter, luminescence, 16 h; DNA damage induced by 5-fluorouridine; Potency, µM (top dose mostly 46.1 µM), for the others: top-dose activity change, negative = inhibition, usual class: inhibitors; 2.3% of 330,000 active; note: % is set by controls: 0 for no effect and ±100 for the full control effect; nearly all actives have a fitted effect of over 55% in size
#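 In this reporter screen, reduction of luminescence relative to DMSO vehicle indicated activity. Compounds and 5-fluorouridine were added together to 2,000 cells per well, incubated for 16 hr at 37 °C, then developed with ONE-Glo.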
# FLuc counter: inhibits or activates purified firefly luciferase, miR-21 counter-screen | P08659 | purified FLuc, Km substrates, luminescence inhibition | Potency, µM (top dose mostly 57.5 µM), without a hit: at the top dose activity change, negative = inhibition, actives largely listed as inhibitors | 6.9% of 360,000 active | AID 588342;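 note: plate controls were vehicle for no effect and reference inhibitor for full effect; nearly all actives have a fitted effect of over 55% in size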
# Target sequence (P08659 whole entry, looked up): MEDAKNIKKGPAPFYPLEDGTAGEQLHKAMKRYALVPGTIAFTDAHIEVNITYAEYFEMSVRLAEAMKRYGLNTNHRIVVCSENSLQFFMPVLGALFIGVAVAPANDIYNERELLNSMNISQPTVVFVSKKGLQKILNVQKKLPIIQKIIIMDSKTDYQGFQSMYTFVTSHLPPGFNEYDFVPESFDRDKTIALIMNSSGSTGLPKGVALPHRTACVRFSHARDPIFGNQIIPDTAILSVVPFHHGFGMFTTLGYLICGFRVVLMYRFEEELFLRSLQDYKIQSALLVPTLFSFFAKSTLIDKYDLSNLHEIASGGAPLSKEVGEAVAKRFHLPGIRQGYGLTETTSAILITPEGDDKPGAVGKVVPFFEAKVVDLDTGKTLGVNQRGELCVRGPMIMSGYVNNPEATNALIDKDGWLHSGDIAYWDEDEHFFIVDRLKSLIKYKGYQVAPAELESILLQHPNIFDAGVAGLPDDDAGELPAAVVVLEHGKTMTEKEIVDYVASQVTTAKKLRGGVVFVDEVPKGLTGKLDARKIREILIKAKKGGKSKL
#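 Purified P. pyralis luciferase (10nM final) with 10uM D-luciferin and 10uM ATP (Km levels) in 50mM Tris acetate pH 7.5, 10mM Mg acetate, 0.01% Tween-20, 0.05% BSA; qHTS 6-point titration, ~60 µM downward; luminescence read.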
# Rab9 promoter act: activators of Rab9 promoter; Huh7 Rab9 promoter-luciferase reporter, luminescence, 24 h; Potency, µM (highest dose often 9.22 µM), for the others: at the highest dose activation, negative = inhibition, most hits filed as activators; 2.8% of 320,000 active; note: % of control where 0% means no effect; nearly all actives have a fitted effect of over 60% in size
#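 Cell-based reporter: Huh7 stable for Rab9 promoter-driven luciferase, plated in reduced-serum medium with 10% FBS at 1500 cells/well, compound-treated 24 h at 37 °C, luminescence read after 10 min reagent.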
# ELG1 genotox: inducers of genotoxicity in HEK293T ELG1-luciferase cells | HEK293T ELG1-luciferase reporter, luminescence, 16 h | Potency, µM (titrated, usually from 46 µM), for inactives: at the top dose activity change, positive = activation, actives largely listed as activators | 1.3% of 330,000 active | AID 504466; note: % of control where 0% means no effect; nearly all actives have a fitted effect of over 60% in size
#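 Reporter readout depends on ELG1 protein level, which increases with genetic stress. After 16 hr compound exposure at 37 °C, luciferase activity was quantified using ONE-Glo.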
# NPC1 prom act: activates the NPC1 promoter; Huh7 NPC1 promoter luciferase reporter, 24 h; Potency, µM (highest dose often 9.22 µM), for the others: top-dose activation, actives largely listed as activators; AID 485313; 2.4% of 320,000 active; note: % of control where 0% means no effect; nearly all actives have a fitted effect of over 60% in size
#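 Readout is luciferase luminescence, reflecting NPC1 promoter activation in stably transfected Huh7 cells after 24 h compound exposure at 37 °C in reduced-serum medium with 10% FBS.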
# The depositor's hits bear a star; ? = inconclusive; . = no result given. Calls come from the whole dose curve; as a rule, active = well fitted curve in the direction sought with a large enough effect; inconclusive = small, poorly fitted or top-dose-only effect, or another doubt; inactive = no such curve, though single readings can be large; an effect the other way counts as inactive or inconclusive. Potency is the fitted concentration of half-maximal effect.
SMILES,SMN2 splice enh,ELG1 DNA repair,FLuc counter,Rab9 promoter act,ELG1 genotox,NPC1 prom act
Nc1ccc(-c2nc3ccc(N)cc3s2)cc1,.,?,0.27µM*,?,?,?
CCc1ccc2oc(C(=O)Nc3nonc3C)c(C)c2c1,.,?,2.1µM*,0.63µM*,3.3µM*,0.32µM*
Cc1cc(C)c(Nc2ncccc2C(=O)O)c(C)c1,.,3%,-12%,-13%,2%,0%
C(=N\Nc1nc2ccccc2[nH]1)/c1ccc2c(c1)OCCO2,.,?,0.76µM*,1.4µM*,?,?
COC(=O)Cc1[nH]n(-c2ccccc2)c(=O)c1C=Nc1ccc(C)cc1,.,0%,9.5µM*,-3%,2%,0%
O=C(Nc1ccccc1C(=O)O)c1ccc(NC(=O)C2CCCO2)cc1 (stereo not given),.,10%,6.7µM*,-2%,3%,-4%
CC(=O)c1ccc(N2CCN(C(=O)NCc3noc4ccc(C)cc34)CC2)cc1,.,.,-11%,.,.,.
O=C(COc1ccc(Br)cc1Br)NC(=S)N1CCCc2ccccc21,3%,?,17µM*,20%,23µM*,-1%
COc1cc(O)c2c(=O)c(-c3ccc(O[C@@H]4O[C@H](CO)[C@@H](O)[C@H](O)[C@H]4O)cc3)coc2c1,.,?,17µM*,4µM*,?,1.6µM*
COC(=O)[C@H](Cc1ccccc1)NC(=O)O[C@@H]1C(=O)c2ccc(OC)cc2O[C@H]1c1ccc2c(c1)OCO2,-8%,.,.,.,.,.
COC(=O)c1ccc(NC(=O)Nc2ccc3c(c2)nc(C)n3C)cc1,.,13%,?,?,1%,?
O=[N+]([O-])c1ccc(Cc2nnc(-c3ccc(F)cc3)o2)cc1,5%,?,-11%,1µM*,-4%,?
O=C(c1ccc2c(=O)n3c(nc2c1)CCCCC3)N1CCN(C(c2ccccc2)c2ccccc2)CC1,-42%,23µM*,0%,0%,-16%,1%
COc1ccc(-c2nc(C)c(C(C)=O)n2O)cc1[N+](=O)[O-],24%,?,17µM*,13%,1%,4%
CCOC(=O)c1c(C)[nH]c(C)c1S(=O)(=O)NCC1CCN(Cc2ccccc2OC)CC1,.,5%,5%,7%,2%,-3%
CC1Cc2ccccc2N1C(=O)CSc1nnc(Cc2ccccc2)n1CCc1ccccc1 (stereo not given),-7%,18µM*,4%,2%,-30%,-5%
O=C(c1ccc(F)cc1)c1cc2ccc(O)cc2oc1=O,.,?,15µM*,15%,?,28%
COC1=C/C(=C/c2c(N)n3nc(-c4ccc(C)cc4)sc3nc2=O)C=CC1=O,?,?,15µM*,28%,?,19%
CCOc1ccc(NC(=O)c2nnn(CC(=O)Nc3ccccc3OC)c2N)cc1,-1%,?,2.7µM*,19%,6%,18%
CCc1nnc(NC(=O)Nc2ccc(OC)cc2)s1,30%,?,17µM*,?,?,?
CC(C)(C)C(=O)OCc1cc(=O)n2nc(C3CC3)sc2n1,.,.,-8%,.,.,.
CCCCCCCCCCCCCCCC(=O)N[C@@H](COP(=O)(O)O)C(=O)O,1%,.,.,.,.,.
O=C(/C=C/c1ccc(Cl)cc1)NC(=S)Nc1ccc(C(=O)O)cc1,.,-4%,-19%,-3%,5%,-4%
COC(=O)Cn1c(=NC(=O)c2ccc3c(c2)OCCO3)sc2ccccc21,.,.,8.5µM*,.,.,.
CC(C)Oc1ccc(CNC(=O)C(C)n2ccc3cc(S(=O)(=O)N4CCCCCC4)ccc32)cc1 (stereo not given),.,.,-11%,.,.,.
Cc1cc2nc(-c3cccc(NC(=O)COc4ccc(Cl)c(C)c4)c3)oc2cc1C,.,.,1.9µM*,.,.,.
O=C(Nc1cnc2ccccn2c1=O)c1ccc(F)cc1,11µM*,?,17µM*,3.2µM*,19%,2.5µM*
CCCCOc1ccc(CSCCN)cc1Cl,.,?,12µM*,-20%,?,-21%
